Screen size: about 220,000 compounds; about 910 (0.41%) were called active.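 Rule for the calls: active = primary inhibition above the hit cutoff, then over 50% inhibition at one or more dose response concentrations (cut at about 23% in these data, passing the limit was not always enough); inconclusive = conflicting primary data, or primary hits not chosen for dose response; inactive = low primary inhibition, or under 50% at every dose.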 Many of the other results were omitted from the sample, so actives are more common in it than they were. Measured potencies and affinities stand elsewhere.
The compounds below were run against Aminopeptidase N (Plasmodium falciparum (isolate 3D7)) (UniProt O96935) (assay: malaria alanyl aminopeptidase activity blockers – biochemical, fluorogenic H-Leu-NHMec substrate, 1536-well (AID 1445;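 note: plate controls were DMSO full reaction for no effect and no enzyme background for full effect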)). Settings: recombinant M1AAP, H-Leu-NHMec fluorogenic kinetic assay; at 30 µM, active compounds read high unless noted.
Chain of Aminopeptidase N (Plasmodium falciparum (isolate 3D7)) (O96935 whole entry, looked up): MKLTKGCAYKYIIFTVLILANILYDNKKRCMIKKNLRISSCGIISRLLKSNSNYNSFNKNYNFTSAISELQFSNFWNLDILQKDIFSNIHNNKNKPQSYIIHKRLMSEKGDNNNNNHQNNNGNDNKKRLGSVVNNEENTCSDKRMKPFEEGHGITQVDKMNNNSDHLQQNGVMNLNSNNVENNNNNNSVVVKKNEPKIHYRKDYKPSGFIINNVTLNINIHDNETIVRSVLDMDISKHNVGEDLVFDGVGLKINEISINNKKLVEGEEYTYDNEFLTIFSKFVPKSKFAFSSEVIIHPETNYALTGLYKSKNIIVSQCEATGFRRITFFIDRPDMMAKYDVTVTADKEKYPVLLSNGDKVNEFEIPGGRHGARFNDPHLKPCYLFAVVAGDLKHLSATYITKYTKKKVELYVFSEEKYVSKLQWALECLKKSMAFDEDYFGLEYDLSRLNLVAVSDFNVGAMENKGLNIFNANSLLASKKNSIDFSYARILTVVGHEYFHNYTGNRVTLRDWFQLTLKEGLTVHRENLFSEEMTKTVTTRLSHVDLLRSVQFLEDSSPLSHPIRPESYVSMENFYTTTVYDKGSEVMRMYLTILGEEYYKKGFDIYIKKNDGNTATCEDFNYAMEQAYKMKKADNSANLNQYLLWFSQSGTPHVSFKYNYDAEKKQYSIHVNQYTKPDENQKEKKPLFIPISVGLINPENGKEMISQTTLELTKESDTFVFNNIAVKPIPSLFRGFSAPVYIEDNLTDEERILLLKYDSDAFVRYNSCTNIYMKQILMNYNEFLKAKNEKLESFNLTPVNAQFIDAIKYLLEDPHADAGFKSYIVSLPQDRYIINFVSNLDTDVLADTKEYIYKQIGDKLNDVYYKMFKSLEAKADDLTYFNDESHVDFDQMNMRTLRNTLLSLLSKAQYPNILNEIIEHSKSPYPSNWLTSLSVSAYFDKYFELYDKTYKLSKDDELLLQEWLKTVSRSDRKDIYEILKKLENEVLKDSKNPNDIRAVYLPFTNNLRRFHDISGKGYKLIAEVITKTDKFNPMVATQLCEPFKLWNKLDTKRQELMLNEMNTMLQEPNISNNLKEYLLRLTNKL

Structure (SMILES)	inhibition
CC(C)C[C@H](NC(=O)c1nc[nH]c1C(=O)N1CCN(C(=O)OC(C)(C)C)CC1)C(=O)OC(C)(C)C	14.4% (inactive)
CCOC(=O)N1CCN(C(=O)COc2ccccc2Cl)CC1	4.17% (inactive)
O=C1OC(c2cccs2)=N/C1=C\c1ccc(-c2ccccc2Cl)o1	15.5% (inactive)
CC(=O)c1cc(-c2ccccc2)n(CC(=O)NC(C)(C)C)c1C	5.46% (inactive)
O=C(Cn1cc(C(F)(F)F)cc(Cl)c1=O)Nc1cc(S(=O)(=O)N2CCOCC2)ccc1Cl	7.22% (inactive)
CN(NS(=O)(=O)c1ccc(Cl)cc1)c1ncc(C(F)(F)F)cc1Cl	3.99% (inactive)
COc1cccc(Cn2nnc(C(=O)NCc3ccc(F)cc3)c2N)c1	-3.49% (inactive)
COc1ccc(OC)c(NC(=S)NCc2cccnc2)c1	4.71% (inactive)
Cc1cc(/C=C2/C(=N)N3C(=NC2=O)SN=C3S(C)(=O)=O)c(C)n1-c1ccccc1F	8.82% (inactive)
NNC(=O)Cn1nc2n(c1=O)-c1ccccc1SC2	-0.09% (inactive)
CCN(CC(N)=O)S(=O)(=O)c1ccc(F)cc1	2.95% (inactive)
COc1cccc(/C=N/NC(=O)CN2CC(c3ccccc3)CC2=O)c1OC (centres undefined)	0.13% (inactive)
Cc1ccsc1/C=N/NC(=O)c1ccc(-n2cccc2)cc1	-0.71% (inactive)
Cc1cccc(NC(=O)NCc2ccc3c(c2)OCO3)c1C	-4.45% (inactive)
COCCN(C(=O)CSc1nnc(Nc2ccccc2F)s1)c1c(N)n(Cc2ccccc2)c(=O)[nH]c1=O	3.95% (inactive)
O=C(CN1CCC(NC(=O)c2ccccc2F)CC1)NCc1ccc(F)cc1	27.4% (active)
O=C(CCC1CCCC1)N1CCN(C(=O)COc2ccccc2)CC1	21.1% (inactive)
COc1ccc(/C=C2/SC(=O)N(CCC(=O)Nc3ccccc3)C2=O)cc1OC	-3.04% (inactive)
Nc1nc(CSc2ncccn2)nc(Nc2ccccc2)n1	-3.84% (inactive)
C=CCn1c(=O)c2ccccc2n2c(SCc3nnc(-c4ccccc4Br)o3)nnc12	2.98% (inactive)
Cc1cccc(N(Cc2cc3ccccc3[nH]c2=O)C(=O)c2cccs2)c1	0.39% (inactive)
N#C/C(=C/c1ccc(F)cc1)S(=O)(=O)c1ccccc1	-4.5% (inactive)

Structure (SMILES)	inhibition
Nc1ccc2nc(-c3ccccc3)[nH]c2c1	1.94% (inactive)
CCN1CCCC1CNC(=O)C(=O)Nc1ccccc1 (centres undefined)	4.81% (inactive)
CCN1CCc2c(OCC(=O)N3CCCCC3)cccc2C1=O	1.05% (inactive)
Cc1cc(NC(=O)Nc2cccs2)no1	6.28% (inactive)
Cc1ccc(N2CCN(C(=O)c3ccccc3NC(=O)c3ccccc3C(=O)O)CC2)cc1	6.79% (inactive)
O=C(CNC(=O)c1ccncc1)N/N=C/c1cc(Br)ccc1OCc1ccccc1	5.07% (inactive)
CC(C)n1cc(/C=C2/SC(=O)N(CC(=O)N3CCCC3)C2=O)c2ccccc21	7.08% (inactive)
CCOCCn1cnc2sc(C(=O)NCC(=O)OCC)c(C)c2c1=O	1.07% (inactive)
CCCc1c(O)nc(SCCN(CC)CC)n(C(=O)c2ccccc2)c1=O	6.49% (inactive)
O=C(NCc1cccs1)c1nc2c(nnn2Cc2ccc(F)cc2)c(=O)[nH]1	2.78% (inactive)
Cc1ccc(NC(=O)CCNS(=O)(=O)c2cc(Br)cnc2N)c(Cl)c1	6.45% (inactive)
CCCn1c(SC2C(=O)CC(C)(C)CC2=O)nc2c1c(=O)n(C)c(=O)n2C	-3.71% (inactive)
CCOC(=O)c1ccccc1NC(=O)c1cn(-c2ccc(C)c(C)c2)c(=O)c2ccccc12	1.24% (inactive)
Cc1oc2c(C)c3oc(=O)c4c(c3cc2c1C)CCCC4	4.09% (inactive)
O=C(Nc1cccs1)Nc1ccc(Br)cc1F	5.12% (inactive)
CCOc1cc(/C=C2\C(=O)N(c3nc(-c4ccc(Br)cc4)cs3)N=C2c2ccccc2)ccc1O	15.7% (inactive)
CN1CCN(Cc2c(O)c(Cl)cc3c(-c4ccccc4)cc(=O)oc23)CC1	19.7% (inactive)
Cc1ccc(OCCCNCCO)c(Br)c1	9.5% (inactive)
O=C(NCc1ccco1)C1CCN(S(=O)(=O)c2cccc3cccnc23)CC1	0.35% (inactive)
CCOc1cc(/C=N/NC(=O)c2ccc(-c3csc(Nc4ccc(C)cc4)n3)cc2)ccc1OCC(=O)O	14.3% (inactive)
C/C(Cn1cnc([N+](=O)[O-])n1)=N\NC(=O)c1ccccc1	15.8% (inactive)
O=C(Nc1ccccc1)N1CCn2c1nc1ccccc12	3.81% (inactive)

Structure (SMILES)	inhibition
CCOP(=O)(OCC)c1nc(-c2ccc(Cl)cc2Cl)oc1N1CCCCC1	10.7% (inactive)
COc1ccc(OC)c2c1sc(=NC(=O)C1CC1)n2C	2.25% (inactive)
CCOC(=O)CC1C(=O)NCCN1S(=O)(=O)c1ccc(OC)cc1 (centres undefined)	-8.28% (inactive)
O=C1C2C3C=CC(C4CC34)C2C(=O)N1/N=C/c1ccc(-c2ccc([N+](=O)[O-])cc2)o1 (centres undefined)	7.6% (inactive)
CN(C)CCCNC(=S)Nc1ccc(Br)cc1	-1.23% (inactive)
Oc1ccc2ccccc2c1CNc1cnc2ccccc2c1	24.4% (active)
C=CCn1c(SCC(=O)NC23CC4CC(CC(C4)C2)C3)nc2cc(C(=O)O)ccc2c1=O	2.59% (inactive)
O=C1/C(=C/Nc2cccc([N+](=O)[O-])c2)CCc2ccccc21	9.22% (inactive)
CCNS(=O)(=O)c1ccc(NC(=O)CC(C)c2ccccc2)cc1 (centres undefined)	1.21% (inactive)
Cc1ccc(/C=C2\SC(=S)N(C(Cc3ccccc3)C(=O)O)C2=O)cc1 (centres undefined)	14.4% (inactive)
CSCCC(C(=O)Nc1ccc2c(c1)OCO2)N1C(=O)c2ccccc2C1=O (centres undefined)	4.81% (inactive)
COc1cc(O)c(C(CCN2CCCC(C)C2)c2ccc(N(C)C)cc2)c(OC)c1 (centres undefined)	12.5% (inactive)
CCOc1cccc(Nc2cc3n(c(=O)n2)CCc2cc(OC)c(OC)cc2-3)c1	12.6% (inactive)
Cc1c(C)c2cc(Cl)c(O)c(CN3CCCCC3)c2oc1=O	36% (inactive)
O=C(O)c1ccc(/C=N/NC(=O)c2cc(-c3ccc4c5c(cccc35)CC4)n[nH]2)cc1	13.5% (inactive)
Cc1csc(NC(=O)CSc2nc(C(C)C)nc3c2c(=O)n(C)c(=O)n3C)n1	-1.73% (inactive)
COc1cccc(C2c3[nH]c4ccccc4c3CCN2Cc2cccn2-c2ncccn2)c1 (centres undefined)	1.34% (inactive)
Cc1ccc(NC(=O)NCc2ccc3c(c2)OCO3)cc1C	0.33% (inactive)
O=C(CSc1ccc(-c2ccc(F)cc2)nn1)NCCc1ccccc1	-0.33% (inactive)
COC(CNC(=O)C1CCCCC1C(=O)O)OC (centres undefined)	-2.33% (inactive)

— PubChem BioAssay AID1445 (SRMLSC, 2008)
